Assay [1] in a line: qHTS assay to identify small molecule agonists of the vitamin D receptor (VDR) signaling pathway - cell viability counter screen (AID 743224). Note: series mostly up to about 63 µM; nearly all actives have a fitted effect of over 50% in size. In a few lines:
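Counter screen run in the same wells as the VDR-bla reporter assay: CellTiter-Glo luminescence, 30 min at room temperature, after 16 h compound treatment at 37C of cells pre-plated for 4 h.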
A general note: In qHTS, concentration-response curves come from the screen itself.

Assay [2] can be described thus: qHTS assay to identify small molecule antagonists of the vitamin D receptor (VDR) signaling pathway - cell viability counter screen (AID 743225). Note: nearly all actives have a fitted effect of over 50% in size. Note: potency is the fitted concentration of half-maximal effect. In a few lines:
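Read-out: CellTiter-Glo luminescence measured 30 min after reagent addition at room temperature. Cells were VDR-bla HEK 293T exposed 16 h at 37C, 5% CO2, to compound with 3 nM final calcitriol agonist.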

The nature of assay [3]: qHTS assay to identify small molecule agonists of the NFkB signaling pathway - cell viability counter screen (AID 1159515; calls by dose curve; note: nearly all actives have a fitted effect of over 55% in size; note: potency is the fitted concentration of half-maximal effect). In short, it runs like this:
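Read by CellTiter-Glo luminescence (30 min, room temperature) in the wells also used for the beta-lactamase FRET read. ME-180 NFkB-bla cells at 2,000 per well were plated overnight, then exposed to compound for 5 hr at 37 C.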

Assay [4] in a line: qHTS assay to identify small molecule agonists of the endoplasmic reticulum stress response signaling pathway (AID 1159516; active = well fitted activation curve with a large enough effect in the signal ratio in the repeat runs, not every such curve was filed as active; the % refers to the signal ratio). In short, it runs like this: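 Ratiometric FRET readout (405 nm excitation; 460 and 530 nm emission) of a beta-lactamase gene driven by the ER stress response element, after 2 hr substrate loading. HeLa ESRE-bla cells were seeded overnight and treated with compounds for only 5 hr at 37 C.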

Assay [5] is described as follows: qHTS assay to identify small molecule agonists of the endoplasmic reticulum stress response signaling pathway - cell viability counter screen (AID 1159517; calls by dose curve; note: nearly all actives have a fitted effect of over 50% in size; note: potency is the fitted concentration of half-maximal effect). In short, it runs like this: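 After overnight attachment, ESRE-bla HeLa cells were treated with Tox21 library compounds for 5 hr. CellTiter-Glo luminescence, read 30 min post-addition at room temperature, reported viability.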

Assay [6] is described as follows: qHTS assay to identify small molecule antagonists of the retinoid-related orphan receptor gamma (ROR-gamma) signaling pathway - cell viability counter screen (AID 1159520). Note: nearly all actives have a fitted effect of over 50% in size. Note: potency is the fitted concentration of half-maximal effect. In a few lines:
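Cytotoxicity was read from cellular ATP (CellTiter-Glo luminescence) after 16 hr at 37 C with 1 uM doxycycline induction. The inducer was added 2 hr after compound transfer to Tet-on ROR gamma CHO cells.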

Assay [7] deals with Nuclear receptor ROR-gamma (Homo sapiens) (UniProt P51449). As to the kind of experiment: qHTS assay to identify small molecule antagonists of the retinoid-related orphan receptor gamma (ROR-gamma) signaling pathway (AID 1159521; note: nearly all actives have a fitted effect of over 50% in size; note: potency is the fitted concentration of half-maximal effect). In a few lines: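 CHO Tet-on RORγ, RORE-luc reporter. Cpd 2 h pre-incubation, then dox hyclate 1 uM final, 16 h, 37 C/5% CO2. ONE-Glo luminescence; decrease = antagonist.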

A short description of assay [8]: qHTS assay to identify small molecule agonists of the AP-1 signaling pathway - cell viability counter screen (AID 1159525; calls by dose curve; note: nearly all actives have a fitted effect of over 55% in size; note: potency is the fitted concentration of half-maximal effect). In short, it runs like this: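 Intracellular ATP by Cell Titer Glo luminescence (30 min, RT) in the same ME-180 AP-1-bla wells after the 5 h compound exposure at 37 °C. Normalised to tetra n-octyl ammonium bromide and DMSO controls.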
A short description of assay [9]: qHTS assay to identify small molecule agonists of the AP-1 signaling pathway (AID 1159526; calls by dose curve).
Assay [10] can be described thus: qHTS assay to identify small molecule agonists of the RXR signaling pathway - cell viability counter screen (AID 1159529). Note: nearly all actives have a fitted effect of over 50% in size. Note: potency is the fitted concentration of half-maximal effect. In a few lines: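 HEK 293T RXRa-bla cells, 2% CS-FBS; 5 h settle; cpd 16 h 37 C, 5% CO2; CellTiter-Glo 30 min RT, luminescence. Tetraoctyl ammonium bromide as positive control.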
Assay [11] in a line: qHTS assay to identify small molecule antagonists of the retinoid acid receptor (RAR) signaling pathway - cell viability counter screen (AID 1159551). Note: nearly all actives have a fitted effect of over 35% in size. Note: potency is the fitted concentration of half-maximal effect. In a few lines:
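Cytotoxicity counter screen: ATP content quantified by CellTiter-Glo luminescence in C3RL4 cells treated 6 hr at 37 C with compound and retinol (1 uM final). Cells plated at 1,000/well and cultured overnight before dosing.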

Assay [12] is described as follows: qHTS assay to identify small molecule antagonists of the retinoic acid receptor (RAR) signaling pathway (AID 1159552; note: nearly all actives have a fitted effect of over 50% in size). In short, it runs like this:
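Cells of the C3RL4 line were seeded, incubated overnight, then dosed with compounds in DMSO followed immediately by retinol (1 uM final). Six hours later luciferase detection reagent went in; signal was measured after 30 min at RT.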

Assay [13] can be described thus: qHTS assay to identify small molecule agonists of the retinoic acid receptor (RAR) signaling pathway (AID 1159553). Note: potency is the fitted concentration of half-maximal effect. In short, it runs like this: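 Luminescence was measured 30 min after luciferase reagent addition at room temperature. Before that, C3RL4 reporter cells (1,000 per well, plated overnight) were treated with compound for 6 hr at 37 C and 5% CO2.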
For assay [14], the target named is Retinoic acid receptor RXR-alpha (Homo sapiens) (UniProt P19793). Put plainly: qHTS assay to identify small molecule agonists of the RXR signaling pathway (AID 1159527; calls by dose curve; note: nearly all actives have a fitted effect of over 35% in size). In short, it runs like this: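 Read-out: beta-lactamase FRET ratio (405 nm excitation, 460 and 530 nm emission) after 2 hr substrate loading at room temperature. Cells were RXR-alpha-UAS-bla HEK 293T treated with compounds for 16 hr in 2% charcoal-stripped FBS medium.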
Chain of Retinoic acid receptor RXR-alpha (Homo sapiens) (P19793 whole entry, looked up): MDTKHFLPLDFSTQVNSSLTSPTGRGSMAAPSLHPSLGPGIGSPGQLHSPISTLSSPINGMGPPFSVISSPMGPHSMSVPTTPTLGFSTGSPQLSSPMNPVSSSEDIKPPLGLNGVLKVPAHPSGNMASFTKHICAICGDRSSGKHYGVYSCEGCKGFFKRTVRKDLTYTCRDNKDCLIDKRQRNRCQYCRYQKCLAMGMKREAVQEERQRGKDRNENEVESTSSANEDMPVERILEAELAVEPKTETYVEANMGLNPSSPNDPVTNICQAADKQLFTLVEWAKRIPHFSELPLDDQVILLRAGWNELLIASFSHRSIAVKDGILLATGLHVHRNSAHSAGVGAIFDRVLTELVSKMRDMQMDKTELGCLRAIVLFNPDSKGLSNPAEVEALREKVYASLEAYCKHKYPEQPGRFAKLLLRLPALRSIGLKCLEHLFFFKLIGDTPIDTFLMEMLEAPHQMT

A short description of assay [15]: qHTS assay to identify small molecule antagonists of the estrogen related receptor signaling pathway with the pleiotropic PPARgamma coactivator (PGC) cell viability counter screen (AID 1224822; note: potency is the fitted concentration of half-maximal effect). In a few lines: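 Viability counter-screen read by fluorescence intensity after 30 min with CellTiter-Fluor at 37 C; PGC/ERR reporter cells were exposed to compounds for 17.5 h at 37 C following a 6 h preincubation.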

A short description of assay [16]: qHTS assay to identify small molecule antagonists of the estrogen related receptor (ERR) signaling pathway - cell viability counter screen (AID 1224818).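 Note: series mostly up to about 46 µM; viability measured after 17.5 h of compound exposure.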 In short, it runs like this:
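Cytotoxicity counter screen: fluorescence from CellTiter-Fluor, added after 17.5 h compound exposure at 37 C and read 30 min later. ERR cell line seeded at 2,000 cells/well, preincubated 6 h before dosing.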

“And” between values parts separate entries of the source, which are not always exact repeats. Equal entries are not always repeated. Results filed as inconclusive are left out. Some structures have more than one record in an assay (separate samples or runs), and their calls can disagree. The source made the active and inactive calls. Unless noted, calls come from the whole dose curve; as a rule, active = well fitted curve in the direction sought with a large enough effect in the repeat runs; inconclusive = weak or mixed curves; inactive = no such curve, though single readings can be large; an effect the other way counts as inactive or inconclusive.

On to `COP(=O)(OC)C(O)C(Cl)(Cl)Cl` (centres undefined), for which the Potency entry in [1], in assay [2], in [3], in assay [5], in assay [6] and in assay [7] was “inactive” throughout. In addition, the Potency entry in [8], in [9], in [10], in assay [11], in [12] and in assay [13] was “inactive” each time. In assay [4], the compound was classed as inactive.
For the compound `CC[N+]1(C)CCCC1`, the Potency result in assay [1], in assay [2], in [3], in assay [5], in assay [6] and in assay [7] was “inactive” each time. In addition, the Potency result in assay [8], in [9], in assay [14], in assay [10] and in [11] was “inactive” in each case. For the same compound, the call in assay [4] was inactive.
On to `CCn1cc[n+](C)c1C`, for which the Potency result in [1], in assay [2], in assay [3], in [5], in assay [6] and in [7] was “inactive” throughout. Moreover, the Potency entry in [8], in assay [9], in assay [10], in [11], in assay [12] and in assay [13] was “inactive” throughout. For the same compound, the compound was classed as inactive in [4].
On to `CCCC[n+]1ccccc1C`, for which the Potency entry in [1], in [2], in assay [3], in [5], in assay [6] and in assay [7] was “inactive” throughout. Besides, the Potency result in assay [8], in assay [9], in [14], in assay [10] and in [11] was “inactive” throughout. Besides, the compound was classed as inactive in [4].
With `CCCCCCn1cc[n+](C)c1`, the Potency result in assay [1], in assay [2], in assay [3], in assay [5], in assay [6] and in assay [7] was “inactive” in each case. Besides, the Potency entry in assay [8], in assay [9], in assay [14], in [10] and in [11] was “inactive” each time. Besides, the result in assay [4] was inactive.
Consider `COCC(=O)N(c1c(C)cccc1C)C(C)C(=O)OC` (centres undefined), for which the Potency result in assay [1], in [2], in assay [3], in [5], in assay [6] and in assay [7] was “inactive” throughout. The Potency result in assay [8], in assay [9], in [10], in [11], in assay [12] and in [13] was “inactive” throughout. Also, the compound was called inactive in assay [4].
As to `CCCn1cc[n+](C)c1`, the Potency result in [1], in assay [2], in assay [3], in [5], in assay [6] and in [7] was “inactive” each time. Further, the Potency result in assay [8], in [9], in assay [10] and in assay [11] was “inactive” each time. The compound was called inactive in assay [4].
For the compound `Oc1ccccc1-c1ccccc1`, the Potency result in [1], in assay [2], in [3], in [5], in assay [6] and in assay [7] was “inactive” each time. The Potency entry in assay [8], in assay [9], in assay [10] and in [11] was “inactive” each time. For the same compound, the compound was classed as inactive in assay [4].
On to `Cc1cc(Cl)ccc1N`, for which the Potency entry in assay [1], in [2], in [3], in [5], in [6] and in assay [7] was “inactive” each time. The Potency result in assay [8], in [9], in [10], in [11], in assay [12] and in assay [13] was “inactive” each time. The call in assay [4] was inactive.
In the case of `Cc1cc(-c2ccc(N)c(C)c2)ccc1N`, the Potency entry in [1], in assay [2], in assay [3], in assay [5], in assay [6] and in assay [7] was “inactive” each time. For the same compound, the Potency result in assay [8], in assay [9], in assay [14], in [10], in assay [11] and in assay [12] was “inactive” throughout. Also, in [4], the outcome was inactive. For the same compound, the Potency in assay [13] was 15.1 µM (active).
Regarding `C1CCC(NC2CCCCC2)CC1`, the Potency entry in assay [1], in [2], in assay [3], in assay [5], in [6] and in assay [7] was “inactive” in each case. In addition, the Potency result in assay [8], in [9], in assay [14], in assay [10], in [11] and in assay [12] was “inactive” in each case. For the same compound, the Potency entry in assay [13] was “inactive”. The compound was classed as inactive in assay [4].
Regarding `C[N+](C)(C)Cc1ccccc1`, the Potency result in assay [1], in assay [2], in [3], in [5], in [6] and in assay [7] was “inactive” each time. Moreover, the Potency result in [8], in assay [9], in assay [14], in [10] and in [11] was “inactive” each time. Also, the result in assay [4] was inactive.
With `CCOP(=S)(OCC)Oc1ccc2c(C)c(Cl)c(=O)oc2c1`, the Potency entry in [1], in assay [2], in assay [3], in [5], in assay [6] and in assay [7] was “inactive” each time. Besides, the Potency result in [8], in [9], in assay [10], in [11] and in assay [12] was “inactive” throughout. Moreover, the call in assay [4] was inactive. Moreover, the Potency entry in assay [13] was “inactive and 11.9 µM (active)”.
As for `Oc1cccc2cccnc12`, the Potency result in assay [2] was “inactive and 8.71 µM (active)”; in [3], “inactive and 977 nM (active)”; in assay [5] it was 780 nM (active) and 155 nM (active); in assay [6], 3.44 µM (active) and inactive; in assay [7] it was 774 nM (active) and 864 nM (active) and inactive; in [8], 1.23 µM (active) and inactive. Further, the Potency was 780 nM (active) and 692 nM (active) and inactive in [10]; “inactive and 7.7 µM (active)” in assay [11]; 0.727 µM (active) in assay [15]. The compound was called inactive in [4]. Also, the Potency entry in assay [9] and in [14] was “inactive” in each case.
With `Nc1ccc(Cl)cc1`, the Potency result in assay [3], in assay [5], in [6], in [7], in assay [8] and in assay [9] was “inactive” each time. The Potency entry in assay [10], in assay [11] and in [15] was “inactive” throughout. Besides, the outcome in assay [4] and in [16] was inactive.
For the compound `O=C(O)CCl`, the Potency result in assay [1], in [2], in [3], in assay [5], in [6] and in assay [7] was “inactive” each time. The Potency result in assay [8], in assay [9], in [10], in assay [11], in [12] and in [13] was “inactive” each time. The result in [4] was inactive.
In the case of `O=[N+]([O-])c1ccccc1O`, the Potency result in assay [1], in assay [2], in [3], in assay [5], in [6] and in [7] was “inactive” in each case. Moreover, the Potency entry in assay [8], in assay [9], in [10], in assay [11], in assay [12] and in [13] was “inactive” in each case. For the same compound, the call in assay [4] was inactive.
As for `CC[n+]1ccccc1`, the Potency result in assay [1], in [2], in assay [3], in [5], in [6] and in assay [8] was “inactive” each time. Besides, the Potency result in assay [9], in [10] and in [13] was “inactive” each time. In [4], the compound was classed as inactive. Moreover, the Potency result in [7] was “inactive and 1.71 µM (active)”; in assay [11], “inactive and 54 µM (active)”.

Source of the values: PubChem BioAssay (Tox21).
